The results in this text go back to PMC5540273 (PLoS ONE, 2017).

Test systems include S6K1; SBK1; SGK2; SGK3; SGK; SIK2; SIK; SLK; SNRK; SRC; SRMS; SRPK1; SRPK2; SRPK3; STK16; STK33; STK35.
Common to all, as to conditions: concentration: 1 μM,replicates: in singlicate; n = 1
Experiment [1] concerns T1, RSK4(Kin.Dom.1-N-terminal).
T1 construct: gene RPS6KA6

Experiment [2] deals with T2, RSK4(Kin.Dom.2-C-terminal).
T2 construct: gene RPS6KA6

Another experiment has as its system T3, SNARK.
T3 construct: gene NUAK2
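Further: KINOMEscan kinase panel screen.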

For the compound `Cc1cc(C(=O)Nc2ccc(Oc3ccc4nc(NC(=O)C5CC5)cn4n3)cc2)nn1-c1ccccc1`, the “%Inh” value (in experiment [1]; in [2]; with S6K1; in the experiment with SBK1; with SGK2; in the experiment with SGK3) was 0% each time. The “%Inh” value in the experiment on SGK amounted to 0%; with SIK2, 0%; with SIK, 27%; with SLK, 0%; in the experiment with SNARK, 0%; in the experiment on SNRK, 0%. Moreover, the “%Inh” value in the experiment with SRC was 34%; with SRMS, 0%; with SRPK1 it was 8%; with SRPK2, 33%; in the experiment on SRPK3, 30%; in the experiment with STK16, 18%. Further, the “%Inh” value with STK33 and in the experiment with STK35 was 0% throughout.

Turning to `C[C@H]1Oc2cc(cnc2N)-c2c(nn(C)c2C#N)CN(C)C(=O)c2ccc(F)cc21`, the “%Inh” value in [1] came to 0%; in [2], 14%; in the experiment on S6K1, 0%; with SBK1 it was 69%; in the experiment on SGK2 it was 0%; in the experiment on SGK3, 0%. Further, the “%Inh” value in the experiment with SGK is on record as 0%; in the experiment on SIK2 it was 0%; with SIK, 12%; in the experiment on SLK, 98.3%; with SNARK, 0%; in the experiment on SNRK it was 0%. For the same compound, the “%Inh” value in the experiment with SRC was determined as 43%; in the experiment with SRMS it was 0%; in the experiment with SRPK1 it was 9%; in the experiment with SRPK2 it was 0%; with SRPK3, 12%; in the experiment on STK16 it was 0%. Besides, the “%Inh” value in the experiment on STK33 came to 8%; with STK35 it was 1%.

With `Cl.Oc1cc(-c2nc(-c3ccccc3)[nH]c2-c2ccncc2)ccc1Cl` [SB-386023], the “%Inh” value in experiment [1] stood at 22%; in [2] it was 57%; with S6K1 it was 0%; in the experiment on SBK1 it was 24%; in the experiment on SGK2, 18%; in the experiment with SGK3, 13%. Further, the “%Inh” value was determined as 9% in the experiment with SGK; 0% in the experiment with SIK2; 20% in the experiment with SIK; 81% in the experiment with SLK; 24% in the experiment with SNARK; 0% with SNRK. Moreover, the “%Inh” value in the experiment with SRC was 88%; with SRMS, 12%; with SRPK1, 0%; in the experiment on SRPK2, 0%; with SRPK3 it was 5%; in the experiment with STK16, 7%. The “%Inh” value in the experiment on STK33 and in the experiment on STK35 was 0% each time.

For the compound `Cl.Cl.NC[C@H](Cc1ccc(C(F)(F)F)cc1)NC(=O)c1cc(Br)c(-c2ccnc3[nH]ccc23)s1` [GSK1487252], the “%Inh” value in experiment [1] was found to be 34%; in experiment [2], 24%; in the experiment with S6K1 it was 72%; in the experiment on SBK1, 14%; with SGK2, 12%; with SGK3 it was 82%. Further, the “%Inh” value in the experiment on SGK was 51%; with SIK2, 0%; in the experiment on SIK, 0%; in the experiment with SLK it was 5%; in the experiment with SNARK, 91.5%; in the experiment on SNRK, 0%. Also, the “%Inh” value was 0% with SRC; 0% in the experiment with SRMS; 47% in the experiment on SRPK1; 0% with SRPK2; 0% in the experiment on SRPK3; 16% with STK16. Moreover, the “%Inh” value was found to be 96.8% in the experiment with STK33 and 0% in the experiment with STK35.

`Cc1cc2cn[nH]c2cc1-c1cccc2c(N)c(C(N)=O)nnc12`: the “%Inh” value worked out at 40% in experiment [1]; 0% in [2]; 23% with S6K1; 42% in the experiment on SBK1; 26% in the experiment with SGK2; 45% with SGK3. Moreover, the “%Inh” value was 41% with SGK; 1% in the experiment with SIK2; 100% in the experiment on SIK; 16% in the experiment with SLK; 62% in the experiment with SNARK; 11% in the experiment with SNRK. Further, the “%Inh” value in the experiment on SRC was 17%; in the experiment with SRMS, 35%; in the experiment on SRPK1, 49%; in the experiment on SRPK2, 14%; in the experiment on SRPK3, 34%; in the experiment with STK16, 0%. In addition, the “%Inh” value in the experiment with STK33 and in the experiment on STK35 was 0% each time.

Consider `Cc1n[nH]c2ccc(-c3cc(OC[C@@H](N)Cc4ccccc4)cnc3-c3ccoc3)cc12.O=C(O)C(F)(F)F.O=C(O)C(F)(F)F` [GSK507358], for which the “%Inh” value in [1] is 0%; in [2], 13%; with S6K1 it was 28%; in the experiment on SBK1, 9%; in the experiment with SGK2, 0%; in the experiment with SGK3, 41%. Besides, the “%Inh” value in the experiment on SGK is 18%; with SIK2 it was 0%; in the experiment on SIK, 0%; in the experiment with SLK, 97.1%; with SNARK, 18%; in the experiment on SNRK, 0%. Besides, the “%Inh” value with SRC is given as 10%; in the experiment with SRMS, 0%; with SRPK1, 61%; with SRPK2, 4%; in the experiment with SRPK3, 34%; in the experiment on STK16, 6%. Further, the “%Inh” value is recorded as 73% in the experiment with STK33 and 95.9% with STK35.

In the case of `O=C(NCCCN1CCOC1=O)c1cnc(NCc2cc(Cl)ccc2Cl)nc1NC1CCCC1`, the “%Inh” value was 0% in [1]; 23% in [2]; 13% in the experiment on S6K1; 8% with SBK1; 0% with SGK2; 0% in the experiment with SGK3. Also, the “%Inh” value is on record as 0% with SGK; 10% in the experiment with SIK2; 16% with SIK; 11% in the experiment on SLK; 0% in the experiment on SNARK; 5% in the experiment on SNRK. For the same compound, the “%Inh” value came out at 11% with SRC; 0% in the experiment with SRMS; 39% with SRPK1; 0% in the experiment with SRPK2; 26% in the experiment on SRPK3; 15% with STK16. Also, the “%Inh” value in the experiment with STK33 is recorded as 0%; with STK35, 13%.

On to `Cc1ccc2c(-c3ccncc3)c(-c3ccc(F)cc3)nn2c1.Cl` [GW461484], for which the “%Inh” value in experiment [1] was 0%; in [2], 87%; in the experiment on S6K1, 0%; with SBK1, 22%; in the experiment on SGK2, 0%; in the experiment on SGK3 it was 4%. Moreover, the “%Inh” value in the experiment with SGK was determined as 0%; in the experiment with SIK2, 0%; with SIK, 0%; with SLK it was 2%; in the experiment on SNARK it was 4%; with SNRK it was 0%. Also, the “%Inh” value with SRC is 7%; with SRMS it was 5%; in the experiment on SRPK1, 0%; with SRPK2, 17%; in the experiment on SRPK3 it was 0%; with STK16, 8%. Besides, the figures for the “%Inh” value in the experiment on STK33 and in the experiment with STK35 were 14% and 0%, respectively.

As to `CCn1c(-c2nonc2N)nc2c(C#CC(C)(C)O)nc(OCCN)cc21.Cl.Cl` [GSK902056], the “%Inh” value in experiment [1] was found to be 2%; in experiment [2], 0%; with S6K1, 8%; in the experiment on SBK1, 36%; in the experiment on SGK2, 17%; with SGK3, 0%. The “%Inh” value was found to be 0% in the experiment on SGK; 0% in the experiment with SIK2; 0% in the experiment with SIK; 0% in the experiment with SLK; 11% with SNARK; 0% in the experiment with SNRK. Further, the “%Inh” value with SRC amounted to 0%; in the experiment on SRMS, 0%; in the experiment on SRPK1 it was 0%; in the experiment on SRPK2, 7%; in the experiment on SRPK3, 17%; in the experiment with STK16, 0%. Besides, the “%Inh” value with STK33 and in the experiment on STK35 was 0% throughout.

As to `Cc1ccc(-n2nc(C(C)(C)C)cc2NC(=O)Nc2ccc(OCCN3CCOCC3)c3ccccc23)cc1` [GW839464], the “%Inh” value amounted to 0% in [1]; 6% in [2]; 0% in the experiment with S6K1; 0% in the experiment on SBK1; 2% in the experiment with SGK2; 0% in the experiment on SGK3. Besides, the “%Inh” value in the experiment on SGK came out at 0%; in the experiment with SIK2, 0%; in the experiment with SIK it was 0%; in the experiment on SLK, 68%; in the experiment on SNARK it was 0%; in the experiment on SNRK, 0%. Further, the “%Inh” value in the experiment on SRC amounted to 0%; with SRMS it was 8%; in the experiment on SRPK1, 64%; with SRPK2 it was 0%; in the experiment on SRPK3, 29%; in the experiment on STK16 it was 6%. Moreover, the entries for the “%Inh” value in the experiment with STK33 and with STK35 were 21% and 0%, respectively.

Turning to `CC(C)Nc1cc(-c2ccc3c(N)n[nH]c3c2)nc(N)n1` [GSK2221681], the “%Inh” value in experiment [1] is 41%; in experiment [2] it was 12%; in the experiment with S6K1, 1%; with SBK1, 1%; in the experiment with SGK2, 0%; with SGK3, 7%. Moreover, the “%Inh” value with SGK is recorded as 0%; with SIK2 it was 0%; in the experiment with SIK, 0%; in the experiment with SLK it was 4%; with SNARK it was 17%; in the experiment on SNRK, 0%. In addition, the “%Inh” value in the experiment with SRC is 0%; with SRMS, 0%; with SRPK1 it was 69%; in the experiment with SRPK2, 0%; in the experiment with SRPK3, 43%; in the experiment on STK16, 19%. The “%Inh” value with STK33 and in the experiment with STK35 was 0% each time.

Turning to `Nc1nc(Nc2ccccc2)cc(-c2ccc3c(N)n[nH]c3c2)n1` [GSK2225749], the “%Inh” value was 32% in experiment [1]; 21% in [2]; 0% in the experiment with S6K1; 49% with SBK1; 0% in the experiment with SGK2; 9% with SGK3. For the same compound, the “%Inh” value came to 6% with SGK; 0% in the experiment on SIK2; 0% in the experiment with SIK; 0% in the experiment on SLK; 21% in the experiment with SNARK; 0% in the experiment on SNRK. Further, the “%Inh” value with SRC stood at 0%; with SRMS, 0%; in the experiment on SRPK1 it was 80%; in the experiment with SRPK2, 2%; in the experiment on SRPK3 it was 83%; in the experiment on STK16, 59%. Further, the results for the “%Inh” value in the experiment on STK33 and with STK35 were 14% and 0%, respectively.

For the compound `Cl.Cl.Nc1nc(-c2ccc3c(N)n[nH]c3c2)cc(N2CCCC(NC(=O)c3ccccc3)C2)n1` (centres unmarked) [GSK2286775], the “%Inh” value in experiment [1] is listed as 0%; in experiment [2], 11%; in the experiment on S6K1 it was 1%; in the experiment with SBK1 it was 6%; with SGK2 it was 0%; in the experiment on SGK3, 37%. In addition, the “%Inh” value is on record as 7% in the experiment on SGK; 0% in the experiment with SIK2; 0% in the experiment on SIK; 0% with SLK; 21% in the experiment on SNARK; 0% in the experiment on SNRK. Moreover, the “%Inh” value in the experiment with SRC is 0%; in the experiment on SRMS, 0%; in the experiment with SRPK1, 56%; in the experiment with SRPK2, 0%; in the experiment with SRPK3 it was 53%; with STK16 it was 31%. In addition, the “%Inh” value in the experiment with STK33 and in the experiment with STK35 was 0% in each case.
